# Laboratory results taken from PubChem BioAssay AID1347165 (National Center for Advancing Translational Sciences (NCATS), 2019).
# Values joined by “and” are separate entries in the source; they are usually repeats but may differ in a detail not shown here. Identical values can stand only once. Hit rate of the full screen: of about 220,000 compounds, about 5,700 (2.6%) were called active. About 18% were inconclusive and are not listed. For the sample, actives were picked, then their nearest neighbours and some compounds at random. Unmarked numbers belong to inactive results. The call rests on the fitted dose curve; in most records, active means well fitted inhibition curve with a large enough effect; inconclusive means small, poorly fitted or top-dose-only effect; inactive means no such curve, though single readings can be large or run the other way.
# Molecular target: Lysine-specific demethylase 5B (Homo sapiens) (UniProt Q9UGL1)
# Assay: Primary screen for KDM5B Histone Demethylases FDH-coupled qHTS; further: nearly all actives have a fitted effect of over 70% in size; on activity change, negative = inhibition: 0% is about no effect
# Details: FDH-coupled NADH fluorescence (FDH is formaldehyde dehydrogenase); series mostly up to 57.7 µM; activity change, negative = inhibition: at the top concentration
# Procedure, shortened: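 Inhibition is measured as reduced NADH fluorescence generation from FDH coupling to formaldehyde release. Truncated KDM5BΔAP at 200 nM final acts on H3K4me3 peptide (12.5 µM in substrate mix) in pH 7.5 HEPES buffer with Tween-20, 30 min, room temperature.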
# Potency means the concentration at half of the fitted maximal effect.
# Sequence of Lysine-specific demethylase 5B (Homo sapiens) (Q9UGL1 whole entry, looked up): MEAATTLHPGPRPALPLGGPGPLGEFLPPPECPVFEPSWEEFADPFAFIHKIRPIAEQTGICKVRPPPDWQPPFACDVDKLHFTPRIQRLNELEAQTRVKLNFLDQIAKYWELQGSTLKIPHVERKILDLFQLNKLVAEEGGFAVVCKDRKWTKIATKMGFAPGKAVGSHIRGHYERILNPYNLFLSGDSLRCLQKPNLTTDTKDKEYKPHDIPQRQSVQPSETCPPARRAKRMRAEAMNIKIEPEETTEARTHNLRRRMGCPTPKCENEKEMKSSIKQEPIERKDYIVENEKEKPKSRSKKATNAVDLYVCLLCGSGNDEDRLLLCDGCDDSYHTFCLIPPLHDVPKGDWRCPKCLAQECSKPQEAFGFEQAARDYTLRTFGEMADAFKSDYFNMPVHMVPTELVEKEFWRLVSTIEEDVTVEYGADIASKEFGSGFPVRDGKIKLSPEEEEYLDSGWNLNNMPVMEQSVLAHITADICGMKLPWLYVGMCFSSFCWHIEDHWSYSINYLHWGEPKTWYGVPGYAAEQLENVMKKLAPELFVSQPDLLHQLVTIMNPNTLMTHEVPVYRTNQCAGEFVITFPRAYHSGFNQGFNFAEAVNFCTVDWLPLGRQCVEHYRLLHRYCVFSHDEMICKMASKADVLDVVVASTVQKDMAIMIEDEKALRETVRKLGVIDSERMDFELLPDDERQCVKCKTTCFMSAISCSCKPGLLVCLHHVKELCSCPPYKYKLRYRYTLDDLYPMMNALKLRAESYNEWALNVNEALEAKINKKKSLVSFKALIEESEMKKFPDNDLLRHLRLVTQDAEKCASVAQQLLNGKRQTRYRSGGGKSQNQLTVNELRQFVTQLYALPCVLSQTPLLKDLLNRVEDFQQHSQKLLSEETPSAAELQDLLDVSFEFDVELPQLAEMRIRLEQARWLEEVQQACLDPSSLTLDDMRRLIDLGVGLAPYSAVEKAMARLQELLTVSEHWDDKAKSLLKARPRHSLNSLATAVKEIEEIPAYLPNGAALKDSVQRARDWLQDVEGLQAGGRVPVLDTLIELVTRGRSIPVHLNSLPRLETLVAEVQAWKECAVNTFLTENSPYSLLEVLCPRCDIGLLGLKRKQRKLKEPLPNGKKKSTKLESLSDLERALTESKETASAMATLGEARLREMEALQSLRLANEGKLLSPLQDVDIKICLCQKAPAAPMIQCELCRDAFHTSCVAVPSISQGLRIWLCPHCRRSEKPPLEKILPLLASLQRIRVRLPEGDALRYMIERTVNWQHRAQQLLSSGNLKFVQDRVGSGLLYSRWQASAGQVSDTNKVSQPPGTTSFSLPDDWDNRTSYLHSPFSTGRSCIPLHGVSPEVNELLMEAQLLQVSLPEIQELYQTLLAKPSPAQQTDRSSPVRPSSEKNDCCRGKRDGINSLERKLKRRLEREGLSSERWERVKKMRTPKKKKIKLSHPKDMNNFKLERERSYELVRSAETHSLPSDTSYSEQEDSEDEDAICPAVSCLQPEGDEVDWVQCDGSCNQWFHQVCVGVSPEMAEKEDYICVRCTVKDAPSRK
SMILES,Potency,"activity change, negative = inhibition"
C[C@]1(CO)[C@H]2Cc3sc(NC(=O)C4CCCCC4)nc3[C@@H](CC(=O)NCc3cccs3)[C@]2(C)CC[C@H]1O,–,-19.3%
O=C(NCc1ccccc1C(F)(F)F)c1cc2n(n1)CC(c1ccc3c(c1)OCO3)OC2 (stereo not drawn),31.6 µM (active),–
Nc1nc(CCCNC(=O)C2NCCc3[nH]cnc32)cs1 (stereo not drawn),25.1 µM (active),–
CC(=O)Nc1cccc(-c2nnc3n2CCCC3)c1,–,11.1%
CCCC1(CCC)NC(=O)N(Cc2ncc(-c3ccccc3)o2)C1=O,–,-8.25%
CC(C)=CC(=O)N1C[C@@H](NC(=O)Nc2ccc(F)cc2F)C[C@H]1C(=O)N[C@H](Cc1ccccc1)C(N)=O,–,-12.3%
N#Cc1nc(C2CC2)oc1N1CCN(Cc2c(F)cccc2Cl)CC1,–,12.1%
CC1CCN(c2nc3ccccc3nc2C(C#N)S(=O)(=O)c2cccc(Cl)c2)CC1 (stereo not drawn),–,-18%
O=C(Nc1cccnc1)[C@@H]1C[C@@H](c2ccc(F)cc2)N([S+](=O)([O-])c2ccccc2)C1,–,-8.21% [at 86.2 µM]
Cc1ccc(N2CCN(C(=O)CCc3c(C)nc4c(c3C)c(=O)n(C)c(=O)n4C)CC2)c(C)c1,–,-17.7%
Cc1ccc(-c2cc(N3CCCN(C(=O)c4nn(C)c5ccccc45)CC3)n[nH]2)cc1C,–,-17.1%
O=C(Cn1c(=O)c2c(ncn2C2CCCC2)n(Cc2ccccc2)c1=O)NC1CCS(=O)(=O)C1 (stereo not drawn),–,7.86%
CNc1nc(N2CC[C@H](N3CCN(C)CC3)[C@H](CCC(=O)O)C2)ncc1F,14.1 µM (active),–
O=C(O)C/C(=C/c1cccc(Cl)c1)c1nc2ccccc2o1,–,-27.5%
O=C(CN1CCN(Cc2ccc(Cl)cc2)C1=O)NCc1ccc(F)cc1,–,-11.5%
COP(=O)(OC)c1nc(-c2cccs2)oc1NCc1ccc(C)cc1,–,-3030%
Cc1nc2ncccn2c1C(=O)N[C@@H]1CCOC[C@H]1Oc1ccccn1,31.6 µM (active),–
CCOC(=O)C(C)Oc1cccn2c(=O)c(-c3cc(C)n(-c4cccc(F)c4)n3)c(C)nc12 (stereo not drawn),25.1 µM (active),–
O=C(CCn1cccn1)N[C@@H]1CN(Cc2ccccc2)C[C@H]1CO,–,14.5%
O=C(OCc1nc2ccccc2o1)c1ccccc1Br,–,8.02%
O=C(O)c1cc(Br)c(Cl)[nH]1,–,-0.612%
N#Cc1ccc(OCC(O)CNCCC2=CCCCC2)cc1 (stereo not drawn),–,23.8%
N#Cc1cccc(NC(=O)CSc2ccccc2C(=O)Nc2ccc3c(c2)OCCCO3)c1,–,-0.157%
Cc1ccc(NC(=O)CN(C)C(=O)c2cc3ccc(F)cc3nc2C)cc1,–,-9.53%
COC(=O)c1cccc(N(CC(=O)NCC2CCCO2)C(=O)CCC(=O)Nc2cc(C)on2)c1 (stereo not drawn),–,10.2%
COc1cc(F)ccc1-c1ccc(COc2ccc3c(cnn3CCC(=O)O)c2)cc1,–,-20.4% [at 86.2 µM]
O=C(c1ccc2[nH]ccc2c1)N1CCC(N2CC(OCC3CC3)C23CCOCC3)CC1 (stereo not drawn),–,-7.23%

SMILES,Potency,"activity change, negative = inhibition"
CCn1c(SCC(=O)NC2=NCCS2)nnc1C(C)NC(=O)c1ccccc1F (stereo not drawn),–,-16.3%
COc1ccc(-c2cc(N3CCC(NC(=O)c4ccc5c(c4)OCO5)CC3)n[nH]2)cc1,–,-11.3%
O=S(=O)(c1ccc(F)cc1)N1CCn2cccc2C1c1ccccc1F (stereo not drawn),–,-23.3%
O=C(NCCc1noc(-c2ccccc2)n1)C1CC1,–,24%
CCN(CC)Cc1cnc2c(C(=O)NCc3ccsc3)cnn2c1,–,-24.5%
COCCN1CCOc2nc(-c3cccc(C)c3)ncc2C1=O,–,-21.3% [at 86.2 µM]
Fc1ccc(CNC[C@H]2Cn3c(-c4ccc5c(c4)OCCO5)cnc3CO2)cc1,–,-24.6% [at 86.2 µM]
COc1ccc2c(CC(=O)N3CCc4cc(OC)c(OC)cc4C3)coc2c1,–,1.49%
CC(C)NC(=O)Nc1cccc(C(=O)Nc2cccc(Cl)c2)c1,–,-1.45%
CC1CCCN(CC(=O)Nc2oc3ccccc3c(=O)c2-c2ccc(F)cc2)C1 (stereo not drawn),–,-1.49%
COc1ccc(OCC2(C)COc3ccc(C(=O)Nc4cccnc4)cc3N2)cc1 (stereo not drawn),31.6 µM (active),–
c1cc(-c2nc3ccncc3[nH]2)ccn1,126 µM (active) and 31.6 µM (active),–
O=C(CS(=O)(=O)Cc1coc(-c2ccc(F)cc2)n1)NC1CCCCCC1,–,3.85%
CC(NC(=O)/C=C/c1ccsc1)C1CCCO1 (stereo not drawn),–,22.6%
CN(C)CCN(C)c1ccc(-c2nc(-c3ccccc3F)no2)cn1,28.2 µM (active),–
O=Cc1cc(Cl)ccc1O,–,16.4%
O=C(c1ccc2nccn2c1)N1CCOCC1,100 µM (active),–
O=C(CCc1ncc(-c2ccc(F)cc2)o1)NC1CCN(Cc2ccccc2)C1 (stereo not drawn),–,-1.38%
O=C(COc1ccc(Cl)cc1)Nc1ccc2oc(-c3ccc(F)cc3)nc2c1,–,-13.3%
Cc1ccc(N2CCC(NC(=O)c3ccc4[nH]ccc4c3)C2=O)cc1C (stereo not drawn),31.6 µM (active),–
COc1ccc(-c2csc3c2NC(=O)CC3c2ccc(OCC(N)=O)c(OC)c2)cc1 (stereo not drawn),–,15.1%
COc1ccc(S(=O)(=O)N(C)Cc2nc(-c3ccc(OC(F)(F)F)cc3)no2)cc1,–,-5.21%
Cc1cccc(C)c1OCC(O)Cn1cnc2c(cnn2-c2ccc(F)cc2)c1=O (stereo not drawn),–,5.4%
COCCNC(=O)Cc1c[nH]c2ncc(-c3cccnc3OC)cc12,31.6 µM (active),–
N#CCCNC(=O)CSc1nc(C2CC2)nc2ccccc12,–,-14.8%
C=CCOC/C=C/C#CCN(CC=C)Cc1ccc(OC)cc1OC,–,14.3%
